KB-3-1 tox: kills parental KB-3-1 adenocarcinoma cells | KB-3-1 viability, CellTiter-Glo ATP luminescence, 72 h | Potency, µM (titrated, usually from 46.1 µM), usual class: cytotoxic | 400,000 tested, 1.4% active; also: % is scaled to controls: 0 for no effect and ±100 for the full control effect; nearly all actives have a fitted effect of over 60% in size
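Cytotoxicity in the drug-sensitive parental line KB-3-1 was scored as loss of CellTiter-Glo luminescence following 72 h incubation with compound. Values come from curve fitting of normalized concentration-response data.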
MCF10A rerep: induces DNA re-replication in MCF 10a normal breast cells. MCF 10A DNA re-replication, Hoechst nuclear intensity, 48 h. Potency, µM (doses to about 46.1 µM), for the others: at the top dose activity, positive = re-replication, usual class: activators. 350,000 tested, 2.9% active. AID 624296; also: % of control where 0% means no effect; nearly all actives have a fitted effect of over 50% in size
PTAP TSG101 blk: blocks PTAP/TSG101 interaction to inhibit HIV-1 budding; Fluorescence polarization, FITC-PTAP peptide / Tsg101 binding; AID 493005; Q99816; 340,000 tested, under 10 active; Potency, µM (highest dose often 115 µM), for the others: at the highest dose activity change, negative = inhibition, hits mostly inhibitors; active = well fitted inhibition curve with a large enough effect in the main read-out, with a control signal flat, not every such curve was filed as active; inconclusive = small, poorly fitted or top-dose-only effect, or effect the other way, or a change in a side signal; inactive = no such curve, though single readings can be large or run the other way; also: % of control where 0% means no effect
Target sequence (Q99816 whole entry, looked up): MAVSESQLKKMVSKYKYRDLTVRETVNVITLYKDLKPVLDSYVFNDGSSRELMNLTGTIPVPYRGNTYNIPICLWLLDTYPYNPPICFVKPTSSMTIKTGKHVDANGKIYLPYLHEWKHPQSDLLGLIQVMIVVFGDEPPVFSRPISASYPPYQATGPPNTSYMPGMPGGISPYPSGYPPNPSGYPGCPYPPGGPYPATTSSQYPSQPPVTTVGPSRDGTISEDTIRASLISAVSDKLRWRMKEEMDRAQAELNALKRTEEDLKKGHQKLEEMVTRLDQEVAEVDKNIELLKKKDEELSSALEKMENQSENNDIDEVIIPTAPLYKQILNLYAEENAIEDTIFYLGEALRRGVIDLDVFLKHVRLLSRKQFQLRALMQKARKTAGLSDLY
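Tsg101 binding domain (10 uM final) was mixed with compound and a FITC-labeled PTAP peptide (50 nM final) in HEPES pH 7.5 buffer with NaCl, Tween 20, EDTA and TCEP; fluorescence polarization was read after 20 min at r.t.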
PINK1 modulator: PINK1 expression modulation. AID 624263. Potency, µM (series often up to 76.6 µM), for inactives: at the top dose activation (PINK1 increase), usual class: activators. PINK1 immunofluorescence, high-content cytometry, 24 h. 410,000 tested, 0.2% active; active = well fitted activation curve with a large enough effect; inconclusive = small, poorly fitted or top-dose-only effect; cell line not stated here; also: % of control where 0% means no effect; nearly all actives have a fitted effect of over 65% in size
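Measures PINK1 amount and localization on or inside mitochondria by immunofluorescence. Stable cells get compounds at 5 concentrations for 24 hours before fixation and staining; CCCP controls included.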
KB-V1 cytotox: KB-V1 MDR subline cytotoxicity; KB-V1 MDR cells viability, CellTiter-Glo, 72 h; Potency, µM (highest dose often 46.1 µM), hits mostly cytotoxic; 400,000 tested, 3.4% active; also: % is scaled to controls: 0 for no effect and ±100 for the full control effect; nearly all actives have a fitted effect of over 60% in size
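Cytotoxicity toward P-gp-expressing KB-V1 cells was determined as loss of CellTiter-Glo luminescence after 72 h at 37 degrees C. Compounds were tested in quantitative HTS format across a concentration range, with curves fitted to normalized data.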
SW480 rereplic: induces DNA re-replication in SW480 colon adenocarcinoma cells. SW480 DNA re-replication, Hoechst DNA content imaging, 48 h. Potency, µM (series often up to 46.1 µM), without a hit: at the top dose re-replication activation, most hits filed as activators. 340,000 tested, 1.8% active; also: % of control where 0% means no effect; nearly all actives have a fitted effect of over 55% in size
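First, 250 cells per well were seeded. Next, compound or vehicle (23 nL) was pinned in, plates sat 48 hr at 37 C. Finally Hoechst was added for 40 min before fluorescence scanning.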
Starred values were filed as active, the others as inactive; i = inactive; ? = inconclusive; . = no result shown; ! = repeats disagree; [ ] = another dose, or the depositor's remark. A selection: hits, their analogues and other compounds. The true share with any hit is near 6.8%. Unless noted, calls follow the shape of the dose curve; as a rule, active = well fitted curve in the direction sought with a large enough effect; inconclusive = small, poorly fitted or top-dose-only effect, or another doubt; inactive = no such curve, though single readings can be large; an effect the other way counts as inactive or inconclusive. Potency is read from the fitted curve at half-maximal effect.

SMILES	KB-3-1 tox	MCF10A rerep	PTAP TSG101 blk	PINK1 modulator	KB-V1 cytotox	SW480 rereplic
CC(NC(=O)C1CCOCC1)c1nnc2n1CCN(Cc1ccc(F)cc1)CC2 (stereo not given)	.	.	.	1%	.	.
Cc1cccc(C)c1NC(=O)C1CCCN(S(=O)(=O)c2c(C)noc2/C=C/N(C)C)C1 (stereo not given)	?	.	.	0%	i	.
CCOC(=O)C1CCN(C(c2cc3ccc(C)c(C)c3[nH]c2=O)c2nnnn2C2CCCCC2)CC1 (stereo not given)	i	13%	2%	15%[38.3 µM]	16µM*	0%
Cc1ccc(C2=NOC(=O)/C2=C\C=C\c2ccccc2)cc1	?	5.2µM*	1%	-1%	?	?
COc1ccc(C(=O)C[n+]2ccc3c(c2)nc(-c2ccc(OC)cc2OC)n3C)cc1	15µM*	?	-9%	-1%	i	1%
O=C(c1ccco1)N1CCC2(CC1)CCN(c1cccc(-c3ccccc3)c1)CC2	.	.	.	0%	.	.
O=C(CN1CCCCC1)NCC(=O)Nc1ccc(F)c(F)c1F	i	0%	0%	0%	i	-4%
CCOc1cc(/C=C\[N+](=O)[O-])ccc1OCC(=O)N1CCOCC1	i	6.5µM*	-7%	-1%	?	26%
COc1ccccc1N(C)S(=O)(=O)c1ccc(C(=O)Nc2ccc3nc(C)sc3c2)cc1	?	?	5%	1%	23µM*	.
COc1ccc(/C=C2\SC(=S)N(CCC(=O)N3CCOCC3)C2=O)cc1	i	10%	-1%	1%	i	-2%
NC1=NC2(CCCCC2)N=C(Nc2ccc(F)cc2F)N1	i	9%	-6%	5%	i	-7%
CCc1ccc(NC(=O)C(=O)NCC(c2cccnc2)N2CCN(Cc3ccccc3)CC2)cc1 (stereo not given)	i	.	.	1%	i	.
CCCN1CCC(=NNc2ccc(S(=O)(=O)N3CCOCC3)cc2[N+](=O)[O-])CC1	4.6µM*	7.3µM*	-2%	?	7.3µM*	7.3µM*
CC/C(=C(\c1ccccc1)c1ccc(OCCN(C)C)cc1)c1ccccc1	i	?	-1%	-1%	?	1.3µM*!
O=C(NCCCSc1ccccc1)c1cc(Cl)ccc1O	?	?	-4%	18µM*	?	-2%
CCCN(CC(=O)Nc1cccc(Br)c1)CC(=O)Nc1ccc(F)c(F)c1F	?	?	-3%	?	?	8%
C=CCn1cc(/C=C/c2cc[n+](C)cc2)c2ccccc21	4.1µM*	?	?	45µM*	i	?
Cc1cc2c(cc1C)-n1nnnc1C(N1CCN(CC(=O)N3CCCC3)CC1)C(=O)N2 (stereo not given)	i	.	.	.	i	.
O=C(NCc1cccnc1)c1cnn(-c2ncc3c(n2)-c2ccccc2CCC3)c1C1CC1	.	.	.	0%	.	.
Cc1cc(=O)n(Cc2ccc(F)cc2Cl)c2c1c(C)nn2-c1ccccc1	i	.	.	0%	i	.
COC(=O)[C@@]1(Cc2ccc(F)cc2)[C@H]2c3cc(C(=O)N(C)C)n(Cc4ccccc4)c3C[C@H]2CN1C(=O)c1ccccc1	i	?	-7%	5%	i	?
CCOc1ccc(NC(=O)CN(C)C(=O)c2ccccc2OCc2cccc(C)c2)cc1OCC	i	?	0%	0%	2.9µM*	?
O=C(Nc1cccc(F)c1)C1CCN(c2nnnn2-c2ccccc2)CC1	?	?	-9%	-2%	?	?
Cc1ccc(NC(=O)COC(=O)CN2C(=O)COc3ccccc32)cc1	i	7%	-5%	1%	i	-2%[9.22 µM]
Cc1ccccc1Oc1nc(-c2ccccn2)nc2ccccc12	i	14%	1%	-2%	9.2µM*	1%
SMILES	KB-3-1 tox	MCF10A rerep	PTAP TSG101 blk	PINK1 modulator	KB-V1 cytotox	SW480 rereplic
COc1ccc(-c2oc3ccc(N4CCOCC4)cc3c2C#CC2(O)CCCCC2)cc1	21µM*	?	-2%	6%	i	?
O=C(Nc1cc(Cl)cc2c1-c1ccc(Cl)cc1C2O)C(Cl)Cl (stereo not given)	?	?	-9%	?	18µM*	?
COc1ccc(N=Cc2c(O)ccc3ccccc23)cc1	i	-1%	11%	0%	i	4%
Cc1ccc(-n2ncc3c(NC4CCCC4)ncnc32)cc1	i	.	.	2%	i	.
CCc1ccc(NC(=O)CSc2nc3ncccc3[nH]2)cc1	.	.	.	2%	.	.
Cc1ccc(NC(=O)CSc2nc(N)cc(N)n2)cc1S(=O)(=O)N1CCOCC1	i	?	-6%	-2%	i	3.7µM*
COCCNC(=O)Cc1c(C)c2c(cc(C)c3c(C)coc32)oc1=O	i	-3%	-1%	3%	?	11%
Nc1ccc(-n2nc3ccccc3n2)cc1	i	23µM*	-1%	7%	?	?
COc1ccc(N2CCN(C(=O)CN3C(=O)CSc4c3c(C)nn4-c3ccccc3)CC2)cc1	i	.	.	1%	i	.
CCc1ccccc1NC(=O)CCCSc1nc(-c2ccco2)cc(C(F)(F)F)n1	i	.	.	2%	i	.
COc1ccc(Cl)cc1NC(=O)CSc1nc(-c2ccccc2)c2ccccc2n1	.	.	.	0%	.	.
c1ccc(N2CCN(c3nc4cc5c(cc4s3)OCCO5)CC2)cc1	?	0%	1%	1%	2.6µM*	-4%
Nc1c(C(=O)Nc2ccc3c(c2)OCCO3)nnn1Cc1cccc(Br)c1	i	?	-1%	6%	15µM*	?
C/C=C/c1ccc(OCCOc2cc(C=O)ccc2OC)c(OC)c1	i	29%	-5%	19%	15µM*	3%
CC1Cc2ccccc2N1S(=O)(=O)c1cccc(C(=O)N2CCCCC2)c1 (stereo not given)	i	6%	-1%	10%	i	-1%
Cc1nn(Cc2ccccc2Cl)c2sc(C(=O)NC(C)(C)C)cc12	?	?	1%	0%	?	?
COc1ccc(NC(=O)CN(C)C(=O)c2csc3c2CCCC3)cc1	i	3%	-4%	-1%	?	-3%
CC(C)(C)c1cnnn1-c1ccc(C(=O)CCl)cc1	?	16µM*	-9%	-3%	23µM*	?

Screening data (PubChem)
